hNpr1 antagonist: human Npr1 receptor antagonism | HEK293 hNpr1 GloSensor cGMP, ANP-stimulated luminescence | Potency, µM (highest dose often 46.3 µM), usual class: inhibitors | 76,000 tested, 1.6% active | AID 1347048; calls by dose curve; note: nearly all actives have a fitted effect of over 60% in size
Target sequence (P16066 whole entry, looked up): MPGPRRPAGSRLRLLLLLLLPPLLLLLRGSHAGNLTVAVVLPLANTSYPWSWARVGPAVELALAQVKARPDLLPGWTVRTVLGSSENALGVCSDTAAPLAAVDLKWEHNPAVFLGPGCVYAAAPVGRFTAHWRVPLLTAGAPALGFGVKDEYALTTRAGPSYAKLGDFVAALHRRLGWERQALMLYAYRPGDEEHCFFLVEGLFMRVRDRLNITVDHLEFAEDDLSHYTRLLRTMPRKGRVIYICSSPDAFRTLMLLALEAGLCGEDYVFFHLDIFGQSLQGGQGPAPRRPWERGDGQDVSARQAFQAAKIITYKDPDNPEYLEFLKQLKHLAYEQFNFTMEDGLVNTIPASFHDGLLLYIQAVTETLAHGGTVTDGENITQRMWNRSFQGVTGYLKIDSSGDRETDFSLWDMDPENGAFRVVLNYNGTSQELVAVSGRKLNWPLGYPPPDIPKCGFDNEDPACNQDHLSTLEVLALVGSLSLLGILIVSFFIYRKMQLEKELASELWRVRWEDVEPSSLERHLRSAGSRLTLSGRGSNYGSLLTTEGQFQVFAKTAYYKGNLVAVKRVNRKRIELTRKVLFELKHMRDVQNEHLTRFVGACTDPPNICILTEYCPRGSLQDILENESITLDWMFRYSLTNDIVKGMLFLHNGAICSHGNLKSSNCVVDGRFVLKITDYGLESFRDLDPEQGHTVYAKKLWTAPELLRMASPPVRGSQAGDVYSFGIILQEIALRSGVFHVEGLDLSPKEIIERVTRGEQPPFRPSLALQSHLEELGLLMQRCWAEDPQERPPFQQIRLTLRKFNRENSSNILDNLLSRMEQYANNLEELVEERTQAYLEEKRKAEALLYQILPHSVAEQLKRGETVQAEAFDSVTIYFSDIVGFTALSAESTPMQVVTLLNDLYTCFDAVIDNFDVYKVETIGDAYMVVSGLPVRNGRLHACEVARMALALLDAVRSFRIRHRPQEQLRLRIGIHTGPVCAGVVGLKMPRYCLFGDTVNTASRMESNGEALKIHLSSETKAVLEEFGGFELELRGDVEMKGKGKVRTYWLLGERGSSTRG
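HEK293 cells stably expressing human Npr1 and cGMP GloSensor pGS-40F, loaded 2 h with 2% GloSensor reagent, given compound 30 min at room temperature. Luminescence read before and 20 min after 0.1 nM hNppA.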
GPT2 inh: GPT2 alanine aminotransferase inhibition | Potency, µM (series often up to 57.7 µM), hits mostly inhibitors | 100,000 tested, 0.25% active | Q8TD30 | Recombinant GPT2, coupled pyruvate oxidase/HRP Amplex Red fluorescence; note: nearly all actives have a fitted effect of over 60% in size
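Inhibition is scored from Amplex Red fluorescence generated when pyruvate oxidase and HRP act on pyruvate released by GPT2. Reactions contain 10ng/uL enzyme, 250uM a-KG and 2mM L-alanine and run 30 min at room temperature.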
HEK cytotox: HEK 293 cell cytotoxicity; Potency, µM (titrated, usually from 115 µM), hits mostly inhibitors; HEK 293 viability, ATP luminescence (CellTiter-Glo), 48-72 h; 94,000 tested, 6.6% active; note: nearly all actives have a fitted effect of over 60% in size
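HEK 293 cells seeded at 250 cells/well were exposed to compound for 48 or 72 hr at 37 degree Celsius. Viability taken as ATP content by CellTiter-Glo luminescence.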
Luciferase inh: blocks purified firefly luciferase enzyme activity; 76,000 tested, 2.5% active; purified P. pyralis luciferase, luminescence, biochemical; Potency, µM (doses to about 115 µM), usual class: inhibitors; P08659; note: nearly all actives have a fitted effect of over 65% in size
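Purified 10nM P. pyralis luciferase with 10uM D-luciferin and 10uM ATP in 50mM Tris acetate pH 7.5, 10mM Mg acetate, 0.01% Tween-20, 0.05% BSA. qHTS titration; luminescence read by CCD imager.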
NIH3T3 tox: kills NIH 3T3 cells; NIH 3T3 viability, CellTiter-Glo ATP luminescence, 48-72 h; Potency, µM (doses to about 96.7 µM), actives largely listed as inhibitors; 94,000 tested, 4.3% active; note: nearly all actives have a fitted effect of over 55% in size
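Luminescent ATP readout (CellTiter-Glo, 10 min RT) after 48 or 72 hr compound exposure of NIH 3T3 cells seeded at 400 cells/well in 1536-well format; quantitative HTS.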
Numbers stand for hits; . = inactive; ? = inconclusive; / = no result given; ! = not active in a repeat; [ ] = another dose, or the depositor's remark. Only some compounds are listed: those with a hit (about 10% of all), similar ones and a draw of the others. Unless noted, calls come from the whole dose curve; as a rule, active = well fitted curve in the direction sought with a large enough effect; inconclusive = small, poorly fitted or top-dose-only effect, or another doubt; inactive = no such curve, though single readings can be large; an effect the other way counts as inactive or inconclusive.

SMILES | hNpr1 antagonist | GPT2 inh | HEK cytotox | Luciferase inh | NIH3T3 tox
CN1CCN(c2nc3c(c(=O)[nH]2)CCN(Cc2ccccc2C(F)(F)F)CC3)CC1 | . | . | 79µM | . | .
O=C(Cc1c[nH]c2ncc(-c3cccnc3)cc12)NC1CC1 | . | . | . | . | 70.8µM
COCCNC(=O)c1coc(COc2ccc3c(c2)C(c2ccc(C)cc2)N(C(=O)C2CC2)CC3)n1 (stereo unspecified) | . | . | 25.1µM | . | ?
Cc1cc2cc(-c3c(C)noc3C)nc(N3CCCC3)c2o1 | . | . | ? | . | ?
COc1ccc(NC(=O)O[C@@H]2CO[C@H]3[C@@H]2OC[C@@H]3NS(=O)(=O)c2ccc(NC(C)=O)cc2)cc1 | . | . | . | 45µM | ?
Cc1ccc(Cl)cc1NC(=O)Nc1cccc(-c2ccc(N3CCOCC3)nn2)c1 | . | . | ? | 1µM | .
COc1ccccc1-c1cccc(CN2CCC(NC(=O)c3ccccc3F)CC2)c1 | / | . | ? | / | ?
COC(=O)[C@@H]1Cc2c([nH]c3ccccc23)[C@H]2C[C@@H](NCc3cccnc3)C[C@@H](c3ccccc3)N21 | . | . | 22µM | . | ?
COc1cccc(CC(=O)N2CCC3(CC2)OC(=O)N(Cc2csc(C)n2)C3(C)c2ccccc2)c1 (stereo unspecified) | . | . | . | . | 7.08µM
CC1=C[C@@H](CN2CCC[C@H]2CO)[C@H](C(C)C)C[C@H]1Cc1nnc(-c2cncn2C)o1 | . | . | ? | . | 100µM
COc1ccc(-c2cc(C(=O)NCCc3cnc[nH]3)c3c(c2)N(C)CCO3)cc1OC | . | . | . | . | ?
O=C(c1ccccc1)N1CCC2(CC1)Cc1ccccc1NC2=O | . | . | ? | . | ?
COc1ccc(C(=O)N[C@H]2C[C@@H](Cc3cc(CN(C)C)on3)C2(C)C)cc1 | . | . | . | . | .
COCCNC(=O)C1CCN(c2nccc(Nc3ccccc3OC)n2)CC1 | / | . | ? | / | ?
CC(C)Oc1ccc(CN2CCC(CO)(Cc3ccccc3Cl)CC2)cc1CO | . | . | ? | . | 25µM
O=C(c1c(F)cccc1F)N1CCC(OC2CCN(Cc3ccccc3)CC2)CC1 | . | . | . | . | .
CC(=O)Nc1ccc(CC(=O)NCCc2noc(-c3ccccc3)n2)cc1 | / | . | . | / | .
COc1ccc(NC(=O)N[C@@H]2C=C[C@@H](c3c(C)nn(-c4ccccn4)c3C)C2)cc1 | . | . | 71µM | ? | 112µM
O=C(c1ccc(C(F)(F)F)cc1)N1CCc2nc(C3CC3)nc(-c3ccc(O)cc3)c2C1 | / | . | ? | / | ?
O=C(NCc1ccc(C(F)(F)F)cc1)C1CCCN(Cc2cccc(-c3cccs3)c2)C1 (stereo unspecified) | / | . | ? | / | 11µM
O=C1CC(c2noc(-c3ccco3)n2)CN1C1CCCCC1 (stereo unspecified) | . | . | . | . | .
Cc1ccc(CNC(=O)C2CCN(C(=O)c3ncn4c3COC(c3ccccc3)C4)CC2)cc1 (stereo unspecified) | . | . | . | 15.8µM | .
COc1ccccc1-c1cc(Nc2ccc(N3CCOCC3)cc2)c2onc(C)c2n1 | . | ? | 63µM | . | ?
CCC1Oc2ccc(NS(=O)(=O)c3ccc(C)c(F)c3)cc2CN(Cc2ccc(OC)cc2)C1=O (stereo unspecified) | . | . | ? | . | 25µM
Cc1cc(-c2cc3c(nc2-c2ccccc2)nc(C(=O)NC2CCN(C)CC2)n3C)ccn1 | . | . | ? | . | 25µM
SMILES | hNpr1 antagonist | GPT2 inh | HEK cytotox | Luciferase inh | NIH3T3 tox
O=C(NC1CCN(CCn2nc3n(c2=O)CCCC3)C1)c1ccccn1 (stereo unspecified) | / | / | . | / | .
Cc1ccc(C)c(NC(=O)CN2C(=O)NC(c3ccc(Cl)cc3)C3=C2COC3=O)c1 (stereo unspecified) | . | . | ? | . | ?
CC(C)C[C@@H]1N[C@H](C(=O)NCC2CC2)Cc2cn(Cc3ccncc3)c3cccc1c23 | . | . | 35µM | . | ?
Cc1noc2c(NCc3cccnc3)cc(-c3cccc(C(F)(F)F)c3)nc12 | . | . | 100µM | . | 79µM
CCC1Oc2ccc(NS(=O)(=O)c3ccc(Cl)cc3)cc2CN(Cc2ccc(F)cc2)C1=O (stereo unspecified) | . | . | ? | . | 14µM
CCc1nc2c(c(-c3ccc(O)cc3)n1)CCN(Cc1ccccc1C(F)(F)F)CC2 | . | . | ? | . | 40µM
O=C(NC1CCCCC1)N1CCC(OCc2noc(C3CCCO3)n2)CC1 (stereo unspecified) | / | . | . | / | .
O=C(NCCNC(=O)c1ccc(-c2cncnc2)cc1)c1ccccc1 | / | / | . | / | .
Cc1ncc2n1C(=O)N(C1CCN(Cc3ccc(C(F)(F)F)cc3)CC1)C2 | ? | . | 35.5µM! | . | ?
O=C1CO[C@H]2CCN(Cc3ccccc3O)CC[C@@H]2N1Cc1ccccc1 | . | . | ? | . | .
COc1ccccc1-c1ccnc(-c2nnc(C)n2Cc2ccccc2)c1 | . | . | 70.8µM | ? | ?
COCCOC1CN(C2CCN(C(=O)c3ccc4cc[nH]c4c3)CC2)C12CCCCC2 (stereo unspecified) | / | . | . | / | ?
COc1ccccc1C(=O)Nc1cc(-c2ccncc2)nn1C | / | . | ? | / | ?
O=C1NC(=NC2CCCCC2)C2(CCCN(Cc3ccc(F)cc3)C2)N1c1cc(F)cc(F)c1 (stereo unspecified) | / | . | ? | / | ?
Cc1oc2ccn(Cc3cccc(F)c3)c(=O)c2c1C(=O)NCc1cccc(F)c1 | . | . | ? | . | ?
COc1ccc2cc(C3CN(Cc4cc5n(n4)CCNC5)CCO3)ccc2c1 (stereo unspecified) | . | . | ? | . | ?
CCCCOc1ccc(-c2nc(C3CC(=O)N(c4ccc(OC)cc4)C3)no2)cc1 (stereo unspecified) | . | . | . | . | .
CCOc1ccccc1C(=O)NC1CCN(c2cc(-c3ccc(Cl)cc3)[nH]n2)C1 (stereo unspecified) | . | ? | 35µM | . | ?
N#CC1CCN(C(=O)CNC(=O)c2ccc(-c3cnc4ccccc4c3)cc2)CC1 | / | . | ? | / | ?
COc1cccc(CNC(=O)C2CN(C3CCCCC3)C(=O)N2)c1 (stereo unspecified) | / | . | . | / | .
O=C(CCn1ccn2nc3c(c2c1=O)CCCC3)Nc1cccc(OC(F)(F)F)c1 | . | . | . | . | .
COc1ccc(CN(C)Cc2cccc(C(F)(F)F)c2)cc1 | / | . | ? | / | .
O=C(Cc1c[nH]c2ncc(-c3ccccc3)cc12)Nc1cccnc1 | . | . | 70.8µM | . | 28.2µM
c1cncc(Nc2cc3c(cn2)CN(Cc2ccsc2)CCN3)c1 | . | . | ? | 20µM | ?
